Drawing on PubChem BioAssay AID1259415 (National Center for Advancing Translational Sciences (NCATS), 2018), this text covers activity change, negative = inhibition for 57 compounds.

About 18,000 (4.4%) of roughly 410,000 compounds were called active. About 7% were inconclusive and are not listed. Cut-off read from the data, not from the text of the source: active = activity change below about -60%; inconclusive = no clear call, values can overlap the other calls; inactive = above about -39%. Many of the other results were omitted from the sample, so actives are more common in it than they were.
% is set by controls: 0 for no effect and ±100 for the full control effect.

The nature of this test: qHTS Assay for inhibitors of the human cytomegalovirus (HCMV). The following applies: HFF cells, HCMV-luciferase reporter, 72 h; at 57.5 µM; stronger effect = lower value. A digest of the protocol:
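Inhibition of viral replication was scored as loss of reporter luminescence in HFFs infected with HCMV-luciferase (MOI 1 PFU/cell) for 72 h; compounds tested at 2 doses, normalized to buffer and Salinomycin controls.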
In general terms: In qHTS, concentration-response curves come from the screen itself.
As to `CCCCN=C(N)/C(C(=O)OCC)=C(\O)c1ccc(OC)cc1`, the activity change, negative = inhibition is -26.4% (inactive).

As to `Cc1cc2c(cc3c(SCc4nc(-c5ccccc5)oc4C)nnc(C)n32)o1`, the activity change, negative = inhibition was -3.85% (inactive).

Consider `COc1ccc(S(=O)(=O)N2CCC(C(=O)N3CCCC3)CC2)cc1C`, for which the activity change, negative = inhibition is 1.95% (inactive).

As to `COc1ccc2c(c1)c(=O)c(C(=O)c1ccccc1)cn2CC(=O)Nc1ccc2c(c1)OCCO2`, the activity change, negative = inhibition was -4.48% (inactive).

Take `COc1cc(NC(=O)COC(=O)c2cc(S(=O)(=O)N3CCOCC3)ccc2F)cc(OC)c1`: the activity change, negative = inhibition is -68.7% (active).

As to `Cc1nc(-c2ccccc2C(C)C)nc(NCc2ccc(-c3cccnc3)cc2)c1C`, the activity change, negative = inhibition was 28% (inactive).

For `COc1cccc(C(c2nnnn2-c2ccc3c(c2)OCCO3)N2CCC3(CC2)C(=O)NCN3c2ccccc2)c1OC` (configuration not stated), the activity change, negative = inhibition is -15.1% (inactive).

In the case of `CC(=O)N1c2ccc(S(=O)(=O)N3CCCC(C(=O)Nc4ccc(C)cc4C)C3)cc2CC1C` (configuration not stated), the activity change, negative = inhibition was 33.5% (inactive).

With `CCN(C(=O)CSc1cccc[n+]1[O-])c1ccccc1`, the activity change, negative = inhibition is -32.1% (inactive).

In the case of `COc1ccccc1NC(=O)CSc1nnc(CNC(=O)c2ccccc2F)o1`, the activity change, negative = inhibition is -5.51% (inactive).

Turning to `CCCCC(=O)OC1=CN(Cc2ccccc2)S(=O)(=O)c2ccccc21`, the activity change, negative = inhibition is -6.62% (inactive).

With `O=c1c2ccccc2nc2n1C(CSc1ccc(Cl)cc1)CN2` (configuration not stated), the activity change, negative = inhibition was 59.6% (inactive).

As for `Cc1ccc(N2CCN(C(=O)CCc3c(C)nc4c(c3C)c(=O)n(C)c(=O)n4C)CC2)c(C)c1`, the activity change, negative = inhibition is -5.59% (inactive).

As to `Cc1ccc(OC(=O)CSc2nnc(-c3cccs3)o2)cc1`, the activity change, negative = inhibition was 3.01% (inactive).

With `C=C(C)CNC(=S)N/N=C/c1ccccc1OCC(=O)O`, the activity change, negative = inhibition is -63.4% (active).

Take `N=c1n(CCc2ccccc2)c2ccccc2n1Cc1ccccc1F`: the activity change, negative = inhibition was -70.6% (active).

Take `CCOC(=O)/C(=C\c1ccc([N+](=O)[O-])cc1)C(=O)c1cc(C(C)=O)c(Nc2ccccc2)s1`: the activity change, negative = inhibition was -106% (active).

Take `Cc1ccc(C(O)c2nnc(Nc3cccc(Oc4ccccc4)c3)s2)cc1` (configuration not stated): the activity change, negative = inhibition is -5.85% (inactive).

In the case of `CCCN(C(=O)Cn1ncc2c([nH]c3ccc(C)cc32)c1=O)c1ccccc1C`, the activity change, negative = inhibition is -8.94% (inactive).

With `CCc1nc2ccc(C(=O)N3CCN(c4cc(Cl)ccc4C)CC3)cc2nc1CC`, the activity change, negative = inhibition is 33.5% (inactive).

Turning to `Cc1cc(C)nc(NC(=O)Nc2ccccc2C(F)(F)F)n1`, the activity change, negative = inhibition is -62.1% (active).

On to `O=C(CSc1nc2ccccc2o1)N1CCN(c2ccc(Cl)cc2)CC1`, for which the activity change, negative = inhibition is -0.478% (inactive).

With `CCOC(=O)c1cnc(-n2nc(C)cc2C)nc1NNc1cc(C)nc(-c2ccccc2)n1`, the activity change, negative = inhibition was -1.83% (inactive).

Consider `COc1ccccc1CN1CCC(CNC(=O)c2cnn(-c3cccc(Cl)c3)c2C2CCN(C(=O)OC(C)(C)C)CC2)CC1`, for which the activity change, negative = inhibition is -108% (active).

With `COc1ccccc1CC(=O)Nc1ccc(S(=O)(=O)N2CCCC2)cc1`, the activity change, negative = inhibition is -14.7% (inactive).

Regarding `CCOC(=O)c1c(S(=O)(=O)N2CCC(C(=O)NCc3ccccc3OC)CC2)c(C)n(C)c1C`, the activity change, negative = inhibition was 9.09% (inactive).

Regarding `N#Cc1nc(/C=C/c2ccc(F)cc2)oc1NC1CCCCC1`, the activity change, negative = inhibition was -16.7% (inactive).

Consider `COc1ccc(-c2nc3scc(CCNS(=O)(=O)c4cc(F)ccc4OC)n3n2)cc1OC`, for which the activity change, negative = inhibition is 34.6% (inactive).

For `C/C(CC(C)C)=N\Oc1nc(C)cc(C)n1`, the activity change, negative = inhibition is -62.7% (active).

Take `CC(=O)N1CCCc2cc(S(=O)(=O)Nc3ccc(Cl)cc3F)ccc21`: the activity change, negative = inhibition was -24.4% (inactive).

`COc1ccc(NC(=O)CN(C)C(=O)c2n[nH]c3ccccc23)cc1`: the activity change, negative = inhibition is 5.1% (inactive).

For the compound `COc1ccc(-n2c(=O)c3ccccc3n(Cc3ccccc3Cl)c2=O)cc1`, the activity change, negative = inhibition is 7.59% (inactive).

As for `Cc1cc(C)c(NC(=O)c2cc3sc(Cl)cc3n2C)c(C)c1`, the activity change, negative = inhibition is -0.202% (inactive).

Take `Cc1nnc(N2CCC(C(=O)Nc3ccc(F)cc3)CC2)c2nn(-c3ccc(Cl)cc3)c(C)c12`: the activity change, negative = inhibition was -83.4% (active).

For `CCc1ccc(CCC(=O)Nc2ccc(S(N)(=O)=O)cc2)o1`, the activity change, negative = inhibition is -16.8% (inactive).

Consider `CCOC(=O)C1CCN(Cc2nnc(-c3cccc(Br)c3)o2)CC1`, for which the activity change, negative = inhibition is -20.4% (inactive).

Consider `CCOc1ccc(CC(=O)NCCc2csc3nc(-c4ccccc4F)nn23)cc1`, for which the activity change, negative = inhibition was -0.0376% (inactive).

Take `Fc1ccccc1/C=N/Nc1cc(N2CCCCC2)ncn1`: the activity change, negative = inhibition is 76.3% (inactive).

In the case of `CCn1cc(NC(=O)Nc2ccc(OC)c(OC)c2)c(C(N)=O)n1`, the activity change, negative = inhibition is -11.8% (inactive).

For `Cc1ccc(C)c(CNC(=O)c2cc3ccccn3n2)c1`, the activity change, negative = inhibition was 7.66% (inactive).

`CCSc1nsc(NC(=O)Nc2cccc(C(C)=O)c2)n1`: the activity change, negative = inhibition is -74.9% (active).

In the case of `COc1ccc(N2CCN(S(=O)(=O)CCNC(=O)C34CC5CC(CC(C5)C3)C4)CC2)cc1`, the activity change, negative = inhibition was -36.2% (inactive).

Regarding `CCOC(=O)c1ccc(NC(=O)Cn2c(=O)cc(C)c3c(C)nn(-c4cccc(F)c4)c32)cc1`, the activity change, negative = inhibition is 2.32% (inactive).

On to `O=C(CCN1CCc2ccccc2C(O)(c2ccccc2)C1)c1ccc2c(c1)OCCO2` (configuration not stated), for which the activity change, negative = inhibition was 25.7% (inactive).

Regarding `CCOc1cccc(/C=N/NC(=S)NCCN2CCOCC2)c1O`, the activity change, negative = inhibition is -99.8% (active).

`COc1ccc(Br)cc1C1CC(=O)Nc2c1c(C)nn2-c1nc(C)cc(C)n1` (configuration not stated): the activity change, negative = inhibition is -4.09% (inactive).

For the compound `O=C(CCNC(=O)c1ccc(Cl)cc1)NC1CCCc2ccccc21` (configuration not stated), the activity change, negative = inhibition was -82% (active).

`COC(=O)c1cc(NC(=O)CCc2c(C)nc3c4c(C)cc(C)nc4nn3c2C)cc(C(=O)OC)c1`: the activity change, negative = inhibition is 8.7% (inactive).

With `CN(C)CCCn1c(-c2ccc(Cl)cc2)csc1=Nc1ccccc1`, the activity change, negative = inhibition was -19.8% (inactive).

On to `CCOc1ccc(N(CC)C(=O)c2noc3c2COc2ccc(C)cc2-3)cc1`, for which the activity change, negative = inhibition was -7.27% (inactive).

In the case of `COC(=O)c1cc(=O)n(-c2c(Cl)cc(C(F)(F)F)cc2Cl)[nH]1`, the activity change, negative = inhibition is 31.8% (inactive).

Turning to `CCN(Cc1ccncc1)C(=S)Nc1ccccc1C`, the activity change, negative = inhibition is 2.81% (inactive).

As for `Cc1ccc2c(c1)N(C(=O)CCC(=O)NCc1ccccc1F)CC(C)O2` (configuration not stated), the activity change, negative = inhibition was 8.23% (inactive).

`CC(OC(=O)CN1C(=O)C2CCCCC2C1=O)C(=O)Nc1ncc(Cl)cc1Cl` (configuration not stated): the activity change, negative = inhibition was 22.5% (inactive).

As for `O=C(NCCCN1CCCC1=O)C(=O)NCC1OCCN1S(=O)(=O)c1ccc(Br)cc1` (configuration not stated), the activity change, negative = inhibition is -19.1% (inactive).

In the case of `COc1ccccc1CNC(=O)C(Cc1ccccc1)NS(=O)(=O)c1ccc2c(c1)oc(=O)n2C` (configuration not stated), the activity change, negative = inhibition is 5.72% (inactive).

`Cc1cc(C(=O)COc2ccccc2Cl)c(C)n1C1CC1`: the activity change, negative = inhibition was -67.2% (active).
